# Data from PubChem BioAssay AID492993 (Johns Hopkins Ion Channel Center, 2010).
# Out of some 4,900 compounds screened, about 200 (4.1%) were called active.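 The calls were made as follows: active = thallium signal drop more than 5 SD beyond the mean of the no-compound control wells, seen in both duplicate plates; inactive = the rest.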 Only a sample is shown.
# Target: Inward rectifier potassium channel 2 (Mus musculus) (UniProt P35561)
# Test: mouse Kir2.1 channel inhibition, confirmation, selectivity assay for KCNK9 modulator project, cell-based, HEK293, thallium flux (AID 492993);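 as to inhibition: signal is fluorescence rise after thallium addition divided by baseline fluorescence; plate controls were assay buffer only for no effect and full block by chlorpromazine control for full effect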
# Details: Kir2.1 cells, FluxOR thallium flux fluorescence, at 10 µM; stronger effect = higher value
# Inward rectifier potassium channel 2 (Mus musculus), sequence (P35561 whole entry, looked up): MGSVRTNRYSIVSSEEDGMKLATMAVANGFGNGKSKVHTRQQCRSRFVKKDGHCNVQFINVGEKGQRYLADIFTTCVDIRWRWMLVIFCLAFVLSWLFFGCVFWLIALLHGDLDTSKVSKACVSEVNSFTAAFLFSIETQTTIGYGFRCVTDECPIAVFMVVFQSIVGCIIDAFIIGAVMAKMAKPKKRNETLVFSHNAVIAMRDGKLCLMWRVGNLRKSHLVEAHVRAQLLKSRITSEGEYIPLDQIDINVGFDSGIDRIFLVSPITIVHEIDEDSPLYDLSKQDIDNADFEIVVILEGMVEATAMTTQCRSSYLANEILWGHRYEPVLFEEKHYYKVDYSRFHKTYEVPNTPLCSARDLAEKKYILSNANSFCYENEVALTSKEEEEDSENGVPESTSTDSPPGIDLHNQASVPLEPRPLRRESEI
row,Compound,inhibition
1,CCC(c1nnnn1Cc1ccco1)N(CCc1ccccc1)Cc1cc2cccc(C)c2[nH]c1=O (centres undefined),inactive
2,O=C(Nc1cc(Cl)cc(Cl)c1)C(NCCCO)c1ccccc1 (centres undefined),inactive
3,COc1cccc(-c2cc3nc4c(c(N5CCC6(CC5)OCCO6)n3n2)CCCC4)c1,inactive
4,COC(=O)Cn1cnc2scc(-c3ccc(C)c(C)c3)c2c1=O,inactive
5,COc1ccc2c(c1)C(c1cccs1)=NNC(c1cccnc1)=N2,inactive
6,Cc1cccc(N(C)C(=O)CN2C(=O)COc3ccc(S(=O)(=O)N4CCCCCC4)cc32)c1,inactive
7,CN(C)S(=O)(=O)N1CCC(Oc2cccc(C(=O)NCCCC3CCCC3)c2)CC1,inactive
8,CCOC(=O)C(C)Sc1nc2ccccc2c(=O)n1CC1CCCCC1 (centres undefined),inactive
9,Cc1csc(Nc2ccc(Cl)cc2)[n+]1-c1ccc(Cl)cc1,inactive
10,CCc1cccc(C)c1N(C(=O)Cn1c(CO)nc2ccccc21)C(C)COC (centres undefined),inactive
11,CCOc1ccccc1NC(=O)C12CC3CC(C1)CC(c1ccc(C)cc1)(C3)C2,inactive
12,Fc1cccc(Cl)c1CSc1ccc(-c2ccco2)nn1,inactive
13,CCOc1ccc(CN(Cc2ccco2)C(c2cccs2)c2nnnn2C(C)(C)C)cc1 (centres undefined),inactive
14,COc1ccccc1C(c1nnnn1C(C)(C)C)N1CCN(Cc2ccccc2)CC1 (centres undefined),inactive
15,C=CCOc1ccc(/C=N/NC(=O)C(C)Sc2ccccn2)cc1OCC (centres undefined),inactive
16,FC(F)(F)c1cc(-c2ccco2)nc(NCc2ccc(Cl)cc2)n1,inactive
17,CCN(CC)S(=O)(=O)c1ccc(N(C)Cc2ccc(C(F)(F)F)cc2)nc1,inactive
18,CC(C)N(C(=O)CSc1nc(COc2ccccc2)nc2ccccc12)C(C)C,inactive
19,COc1ccc(NC(=O)CN(C)CC(=O)Nc2cccc(C(F)(F)F)c2)cc1,inactive
20,COc1ccccc1/C=C/C=N/n1c(-c2ccc(Cl)cc2Cl)n[nH]c1=S,inactive
21,O=C(Nc1ccccc1[N+](=O)[O-])C1C(c2ccccc2)=C1c1ccccc1,inactive
22,CCOc1cccc(OCCCOc2cccc3cccnc23)c1,inactive

row,Compound,inhibition
1,O=C(NNc1ccccc1Cl)C(O)(c1cccc(C(F)(F)F)c1)c1cccc(C(F)(F)F)c1,inactive
2,CC(C)CC(COCc1ccc(Cl)cc1)N1CCN(C(=O)c2ccc(C(F)(F)F)cc2)CCC1=O (centres undefined),inactive
3,Cc1ccc2c(c1)N(C(=O)CCC(=O)N1CCc3ccccc3C1)CCO2,inactive
4,O=C1CC(NNc2ccccc2)C(=O)N1c1cccc(Cl)c1 (centres undefined),inactive
5,CCCC(=O)n1nc(NCc2ccc(OC)cc2)nc1NCc1ccc(OC)cc1,inactive
6,COc1ccc(C(C)=O)cc1COc1ccc(Cl)c(C)c1,inactive
7,Cc1cccc2cc(CN(Cc3nnnn3Cc3ccccc3)C3CCCC3)c(=O)[nH]c12,inactive
8,COc1cc(Cl)ccc1OCc1cc(C(=O)N2CC[C@@H]3CCCC[C@H]3C2)no1,inactive
9,COc1ccc(C(=O)NN2C(=O)C3C(c4ccccc4)C=CC(c4ccccc4)C3C2=O)cc1 (centres undefined),inactive
10,CCOc1ccc2[nH]c(=O)c(CN(Cc3nnnn3CCc3ccccc3)CC3CCCO3)cc2c1 (centres undefined),inactive
11,CN(c1ccccc1)S(=O)(=O)c1cccc(NC(=O)Cc2c(F)cccc2Cl)c1,28.5% (active)
12,Cc1ccc(S(=O)(=O)N2CCN(C(=O)COC(=O)c3c(C)cc(C)cc3C)CC2)c(C)c1,inactive
13,CCOC(=O)c1c(NC(=O)CSc2cn(CC)c3ccccc23)sc2c1CCC2,inactive
14,Cc1cc2ccccn2c1C(=O)c1cccc(F)c1,inactive
15,COc1cc(Cl)c(C)cc1NC(=O)CSc1nnc(-c2ccco2)n1CC(C)C,inactive
16,Cc1cccc(N2CCN(C(=O)c3cccc(S(=O)(=O)N4CCc5ccccc5C4)c3)CC2C)c1 (centres undefined),inactive
17,Cc1ccnc(N2CCN(C(=O)CSc3nc4ccccc4nc3N3CCCCC3)CC2)c1,inactive
18,O=C(Nc1ccc(Oc2ccccc2)cc1)c1ccco1,inactive
19,O=C(NCCCc1ccccc1)c1cc(COc2c(F)cccc2F)on1,inactive
20,Cc1cc(OC(C)C(=O)Nc2ccc(S(=O)(=O)Nc3onc(C)c3C)cc2)cc(C)c1Cl (centres undefined),inactive
21,Oc1ccc(/C=N/Nc2nc(-c3ccccc3F)nc3ccccc23)c(O)c1,inactive
22,CCOC(=O)CSc1nc2c(sc(=S)n2CCc2ccccc2)c(=O)n1Cc1ccco1,inactive

row,Compound,inhibition
1,CC1=C/C(=N\OS(=O)(=O)c2ccccc2)C=CC1=O,inactive
2,Fc1ccc(Cn2nnnc2C(c2cccs2)N2CCCCCC2)cc1 (centres undefined),inactive
3,Cc1ccc(NC(=O)c2cc([N+](=O)[O-])ccc2Cl)c(O)c1,inactive
4,O=C(/C=C/NNC(=O)c1cccc(Br)c1)c1ccccc1,inactive
5,O=[N+]([O-])/C=C/c1ccc2c(ccn2Cc2ccccc2)c1,41.5% (active)
6,CCC(C)(C)n1nnnc1C(c1cccs1)N1CCN(c2nc3ccccc3s2)CC1 (centres undefined),inactive
7,CCc1ccccc1NC(=O)/C(=C/c1ccccc1)c1ccccc1,inactive
8,CCC/C=C(\CCC)C(NC(=O)Cc1ccccc1)c1ccc(C(=O)OC)cc1 (centres undefined),inactive
9,CCOc1ccc(OCc2ccc(C(=O)Nc3cccc(C)n3)o2)cc1,inactive
10,O=C1c2ccccc2C2=Nc3ccccc3SC(c3ccccc3F)C12 (centres undefined),inactive
11,COc1ccc(Nc2ncnc3sc(-c4ccccc4)cc23)c(OC)c1,inactive
12,O=C1N=C2SCCN2/C1=C\c1c(Cl)cccc1Cl,inactive
13,O=c1cc(CN2CCN(c3cccc(Cl)c3)CC2)c2cc3c(cc2o1)CCCC3,inactive
14,O=C1/C(=C/c2ccc3c(c2)OCO3)CCC/C1=C\c1ccc2c(c1)OCO2,inactive
15,CCCCCCCCn1c2c(c(=N)c3c1CCC3)CCCC2,84% (active)
16,CC1CCN(C(=O)c2ccc(CSc3ccc(Cl)cc3)cc2)CC1,inactive
17,CC1=NN(c2cccc(Cl)c2)C(=O)C12CC(C)=C(C)CS2 (centres undefined),inactive
18,O=C(Nn1c(SCc2ccc([N+](=O)[O-])cc2)nc2ccccc2c1=O)c1ccc(F)cc1,inactive
19,O=C(Oc1ccc(Br)cc1C(=S)N1CCOCC1)c1cccc([N+](=O)[O-])c1,inactive
20,O=C1CC(c2ccccc2)=NN1c1ccc([N+](=O)[O-])cc1,inactive
21,O=C1c2ccccc2S(=O)(=O)N1CC(O)Cn1c2ccccc2c2ccccc21 (centres undefined),inactive
22,COc1cccc(CN(C)C(=O)CC23CC4CC(CC(C4)C2)C3)c1OC,inactive

row,Compound,inhibition
1,COc1cccc(C(=O)NCCSc2ccc(Br)cc2)c1,inactive
2,Cc1onc(-c2ccc(Cl)cc2)c1-c1ccnn1S(=O)(=O)c1ccc(Cl)cc1,inactive
3,CN(CCOc1ccccc1)C(=O)c1cc(COc2c(F)cccc2F)on1,inactive
4,Cc1ccccc1CSc1nnc(CCCCCNC(=O)OC(C)(C)C)o1,inactive
5,Cc1cc2ccccn2c1C(=O)c1cccc(S(=O)(=O)N2CCOCC2)c1,inactive
6,CCOC(=O)N1CCN(C(=O)COc2ccc3oc4c(c3c2)CCCC4)CC1,inactive
7,COc1cccc(COc2ccc(N(C)S(=O)(=O)c3ccccc3)cc2)c1,inactive
8,Cc1[nH][nH]c(=O)c1C(c1ccc(-c2ccc(Cl)cc2)o1)c1c(C)[nH][nH]c1=O,38% (active)
9,CCOc1ccc(C2c3[nH]c4ccccc4c3CCN2Cc2cccn2-c2ncccn2)cc1 (centres undefined),inactive
10,CCCCOC(=O)CCCc1ccc([N+](=O)[O-])cc1[N+](=O)[O-],inactive
11,CC(C)(C)SCCSC1=CC(=O)CC(c2ccccc2)C1 (centres undefined),inactive
12,C[C@@]12C(=O)N(c3cccc(Br)c3)C(=O)N1[C@H](c1ccc(Cl)cc1)[C@@H]1C(=O)N(C3CCCCC3)C(=O)[C@@H]12,inactive
13,CCOC(=O)[C@@H]1[C@H]2COc3ccc(Br)cc3[C@H]2N2C(=O)N(c3ccc(Cl)cc3)C(=O)[C@@]12C,inactive
14,CCCCN(Cc1ccccc1)C(=O)C1CCN(Cc2sccc2C)CC1,inactive
15,COc1cc(C(CCN2CCN(c3ccccc3)CC2)c2c(OC)cc(OC)c3ccc(=O)oc23)cc(OC)c1OC (centres undefined),inactive
16,O=S(=O)(Nc1cccc(Oc2ccc(Cl)cc2)n1)c1ccc(F)cc1,inactive
17,Cc1cc(C=O)c(C)n1-c1ccc(NC2CCCCC2)c([N+](=O)[O-])c1,inactive
18,COc1cccc(NC(=S)N(CCc2c(C)[nH]c3ccccc23)Cc2ccco2)c1,inactive
19,COc1ccc(CCNc2ncnc3c2nnn3Cc2ccccc2)cc1,inactive
20,CC(C)(C)NC(=O)NC(=O)CN1CCC(Cc2ccccc2)CC1,inactive
21,C=CCc1cc(S(=O)(=O)c2ccc(O)c(CC=C)c2)ccc1O,inactive
22,O=C(C[C@H]1C(=O)N(c2ccc(F)c(F)c2)C[C@@H]1Cc1ccccc1)Nc1ccccc1,inactive

row,Compound,inhibition
1,Cc1ncoc1C(=O)N1CCCC(C(=O)c2ccc3c4c(cccc24)CC3)C1 (centres undefined),inactive
2,O=S(=O)(c1ccc(F)cc1)N1CCN(Cc2ccccc2C(F)(F)F)CC1,inactive
3,Cc1ccc(CN2CCN(/N=C/c3ccco3)CC2)c(C)c1,inactive
4,COc1ccc(-c2nc(CCNC(=O)c3ccc(Br)o3)cs2)cc1,inactive
5,Cc1cc(C)cc(OCC(=O)Nc2cc(NC(=O)COc3cc(C)cc(C)c3)cc(C(=O)O)c2)c1,inactive
6,CCCSc1nc(NCc2ccco2)c2c3c(sc2n1)COC(C)(CC)C3 (centres undefined),inactive
7,CCCOc1ccc2c3c(c(=O)oc2c1OCCC)CCC3,inactive
8,CCc1nnc(NS(=O)(=O)c2ccc(NC(=S)NC(=O)/C=C/c3cccs3)cc2)s1,inactive
9,CC1CCN(C(=S)c2ccc(-c3ccc(Cl)cc3Cl)o2)CC1,inactive
10,Cc1ccc(CN(N=Nc2nonc2N)c2nonc2N)c(C)c1,inactive
11,Cc1nn(CC(=O)Nc2nc3ccccc3s2)c(C)c1[N+](=O)[O-],inactive
12,COCCN(C(=S)Nc1cccc(Cl)c1C)C(C)c1ccco1 (centres undefined),inactive
13,N#Cc1nc(Cc2cccc3ccccc23)oc1NCc1ccc2c(c1)OCO2,51% (active)
14,CCOc1ccc(C(C)C)cc1S(=O)(=O)n1nc(C)cc1C,inactive
15,Cc1cc(Oc2ccc(Cl)cc2)nc(SCC(=O)c2ccccc2)n1,inactive
16,CCOC(=O)Cc1cc(=O)[nH]c(=O)[nH]1,inactive
17,Cc1ccccc1CSCCNC(=O)c1ccc(N(C)S(=O)(=O)c2ccccc2)cc1,inactive
18,COc1ccc(OC)c(-c2csc(-c3cccs3)n2)c1,inactive
19,O=C(Cc1ccccc1)n1nc(-c2ccccc2)nc1NCc1ccco1,inactive
20,Cc1ccc(C2=Nc3c(ccc4ccccc34)C(c3ccncc3)=NN2)cc1,inactive
21,Cc1ccc(Cn2ccc(NC(=O)c3cc(C(C)C)on3)n2)cc1,inactive
